This note sets out measurements from PubChem BioAssay (NCATS).

Inconclusive results are not listed. Where a call stands in place of a potency, no number is given. The source made the active and inactive calls. Unless noted, calls come from the whole dose curve; as a rule, active = well fitted inhibition curve with a large enough effect; inconclusive = small, poorly fitted or top-dose-only effect; inactive = no such curve, though single readings can be large or run the other way.

The nature of the first assay: Primary qHTS for Vero E6 cytotoxicity: counterscreen for inhibitors of SARS-S pseudo-typed particle cell entry (AID 1479150; calls by dose curve). Conditions: cell viability; series mostly up to 57.1 µM. (In qHTS, concentration-response curves come from the screen itself.)
Regarding `CNCCCCOc1ccccc1Cc1ccccc1`, the Potency entry is “inactive”. `OCCN1CCN(CC/C=C2/c3ccccc3Sc3ccc(C(F)(F)F)cc32)CC1`: the Potency entry is “inactive”.

Take `CNCCC=C1c2ccccc2CCc2ccccc21`: the Potency entry was “inactive”.

The next assay is described as follows: Confirmatory qHTS for VERO E6 Cytotoxicity Assay: Counterscreen for SARS-CoV-2 CPE Assay (AID 1508605; calls by dose curve; note: nearly all actives have a fitted effect of over 60% in size; note: potency is the fitted concentration of half-maximal effect). Conditions: cell viability luminescence; series mostly up to 20 µM.
For the compound `CNCCCCOc1ccccc1Cc1ccccc1`, the Potency result was “inactive”. Regarding `CN1CCN(CCC=C2c3ccccc3Sc3ccc(S(=O)(=O)N(C)C)cc32)CC1`, the Potency was 11.2 µM (active).

For the compound `CNCCC=C1c2ccccc2CCc2ccccc21`, the Potency result is “inactive”.

A short description of a further assay: Primary qHTS for inhibitors of La Crosse Virus (LACV) - induced cell death in SH-SY5Y cells (AID 1508616).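 Note: top concentration of the series differs between compounds; higher means more rescue of cells from virus-induced death.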 Conditions: SH-SY5Y LACV cytopathicity rescue, ATP luminescence, 6 d; series mostly up to 4.29 µM. The gist of the method: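 SH-SY5Y cells (6000/well) plated 24 h, then given compounds by pin transfer and LACV at 0.01 MOI for 6 days at 37C. Viability measured by ATPLite luminescence, normalized to infected DMSO and uninfected DMSO.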
For the compound `C[C@]12CCC(=O)C=C1CC[C@@H]1[C@H]3CC[C@](C)(O)[C@@]3(C)CC[C@@H]12`, the compound was called inactive. For `COc1ccc2c3c1O[C@H]1[C@H](O)CC[C@H]4[C@@H](C2)N(C)CC[C@@]341`, the result was inactive.

With `CC(Cc1ccccc1)N(C)Cc1ccco1` (stereo unspecified), the call was inactive.

In the case of `C[C@]12Cc3cn[nH]c3C[C@@H]1CC[C@@H]1[C@@H]2CC[C@@]2(C)[C@H]1CC[C@]2(C)O`, the result was inactive.

On to `CCC1(c2ccccc2)C(=O)N(COC)C(=O)N(COC)C1=O`, for which the outcome was inactive. The same measure, in the same setting: to `c1ccc(CN2CCNCC2)cc1` belongs “inactive”; to `NNc1ccccc1`, “inactive”; to `[N-]=[N+]=CC(=O)OC[C@H](N)C(=O)O`, “inactive”.

For the compound `CC(C)(N)Cc1ccccc1Cl`, the result was inactive. As to `O=C(Nc1ccc(Br)cc1)c1cc(Br)cc(Br)c1O`, the compound was classed as inactive. Take `CCN(CCO)CCn1c(Cc2ccccc2)nc2c1c(=O)n(C)c(=O)n2C`: the call was inactive. As for `COc1cc(CCN)cc(OC)c1OC`, the compound was classed as inactive. Regarding `CCCCC/C=C\C/C=C\C/C=C\C/C=C\CCCC(=O)NCC(=O)O`, the outcome was inactive. Turning to `CC(=O)NC1CCSC1=O` (stereo unspecified), the compound was called inactive.

For the compound `c1ccc(N2CCNCC2)cc1`, the call was inactive.

`CN1C(=O)COc2c(C(=O)NC3CN4CCC3CC4)cc(Cl)cc21` (stereo unspecified): the call was inactive.

Turning to `CCCOC(=O)c1cncn1C(C)c1ccccc1` (stereo unspecified), the call was inactive.

As for `Nc1ccccc1C(=O)O`, the result was inactive. The same measure, in the same setting: to `O=C1CN=C(c2ccccc2)c2cc([N+](=O)[O-])ccc2N1` belongs “inactive”; to `CCCN(CCC)C(=O)Cc1c(-c2ccc(Cl)cc2)nc2ccc(Cl)cn12`, “inactive”. Same read-out and setting: for `C[C@H](N)C(=O)c1ccccc1` the value was “inactive”; for `Clc1cccc(SC2CCNCC2)n1`, “inactive”; for `COc1cc(OC)c(OC)cc1C=O`, “inactive”. As to `O=C(O)c1ccc(=O)[nH]c1`, the result was inactive. `CCCCCCC(=O)CCCCCC/C=C/C[C@@H](O)[C@H](O)[C@@](N)(CO)C(=O)O`: the call was inactive. For `ClCCN1CCCC1`, the compound was classed as inactive. For `C[C@]12CCC(=O)C=C1CC[C@@H]1[C@@H]2CC[C@@]2(C)[C@H]1CC[C@]2(C)O`, the compound was classed as inactive. Still for that read-out and setting: for `Nc1nc(N)nc(NC2CC2)n1` the value was “inactive”; for `CCC1(CC)C(=O)C=CNC1=O`, “inactive”; for `CC(Cc1ccccc1)NCCn1cnc2c1c(=O)n(C)c(=O)n2C` (stereo unspecified), “inactive”. The same measure, in the same setting: to `CN1CCC(O)(c2ccc(F)cc2)C(C(=O)c2ccc(F)cc2)C1` (stereo unspecified) belongs “inactive”.

As to `CNCC(=O)c1ccc(O)c(O)c1`, the call was inactive. On to `CC(C(=O)c1ccccc1)N(C)C` (stereo unspecified), for which the outcome was inactive. For `CCN[C@H](C)Cc1cccc(C(F)(F)F)c1`, the call was inactive. Take `COc1cc(CC(C)N)cc(OC)c1OC` (stereo unspecified): the compound was called inactive.
